In the supplement of paper PMC9694430:

Assays:
Assay in all cases: thermal shift delta Tm vs DMSO control; higher = stronger stabilization (binding)
Settings in all cases: 12.5 µM; protein concentration 2 µM
LOC_OS02G45750-cb003 = system: LOC_OS02G45750-cb003
Outline: (§1)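 Compounds dissolved in DMSO were added to purified rice kinase domain constructs, which had been expressed in E. coli, for differential scanning fluorimetry. Each well held 19.5 μl of 2 μM kinase in 100 mM potassium phosphate pH 7.5, 150 mM NaCl, 10% glycerol and 5 × SYPRO Orange. Fluorescence was followed from 25°C to 95°C at a rate of 0.05°C/s. Shifts in Boltzmann-fitted melting temperature are triplicate means relative to DMSO-only protein.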

LOC_OS02G54510-cb004 = system: LOC_OS02G54510-cb004
Outline: as §1

LOC_OS03G04050-cb001 = system: LOC_OS03G04050-cb001
Outline: as §1

LOC_OS03G12390-cb001 = system: LOC_OS03G12390-cb001
Outline: as §1

LOC_OS03G27990-cb004 = system: LOC_OS03G27990-cb004
Outline: as §1

LOC_OS03G50450-cb001 = system: LOC_OS03G50450-cb001
Outline: as §1

LOC_OS03G50810-cb003 = system: LOC_OS03G50810-cb003
Outline: as §1

LOC_OS04G35114-cb001 = system: LOC_OS04G35114-cb001
Outline: as §1

LOC_OS04G38480-cb003 = system: T1, LOC_OS04G38480-cb003
T1 sequence (whole entry): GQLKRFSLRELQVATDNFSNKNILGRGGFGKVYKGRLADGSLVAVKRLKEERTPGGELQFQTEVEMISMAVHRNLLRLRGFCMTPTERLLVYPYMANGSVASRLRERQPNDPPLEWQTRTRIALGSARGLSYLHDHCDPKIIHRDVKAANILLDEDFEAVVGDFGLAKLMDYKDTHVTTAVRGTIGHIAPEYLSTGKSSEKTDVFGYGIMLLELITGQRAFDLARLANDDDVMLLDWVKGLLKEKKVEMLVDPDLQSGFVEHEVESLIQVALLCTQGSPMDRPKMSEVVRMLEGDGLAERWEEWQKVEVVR
Outline: as §1

LOC_OS04G41100-cb001 = system: T2, LOC_OS04G41100-cb001
T2 sequence (whole entry): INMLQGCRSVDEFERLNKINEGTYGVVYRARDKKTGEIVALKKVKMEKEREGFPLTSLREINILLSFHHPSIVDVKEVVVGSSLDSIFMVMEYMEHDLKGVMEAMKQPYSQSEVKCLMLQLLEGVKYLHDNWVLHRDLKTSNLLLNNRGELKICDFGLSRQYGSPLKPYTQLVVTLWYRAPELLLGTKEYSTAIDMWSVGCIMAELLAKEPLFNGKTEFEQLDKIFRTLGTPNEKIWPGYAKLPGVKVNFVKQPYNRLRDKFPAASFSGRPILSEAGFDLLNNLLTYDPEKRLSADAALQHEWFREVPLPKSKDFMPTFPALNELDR
Outline: as §1

LOC_OS04G57630-cb004 = system: LOC_OS04G57630-cb004
Outline: as §1

LOC_OS05G07850-cb002 = system: LOC_OS05G07850-cb002
Outline: as §1

LOC_OS05G16824-cb004 = system: LOC_OS05G16824-cb004
Outline: as §1

LOC_OS05G28520-cb001 = system: LOC_OS05G28520-cb001
Outline: as §1

LOC_OS05G30820-cb001 = system: LOC_OS05G30820-cb001
Outline: as §1

LOC_OS05G43570-cb004 = system: LOC_OS05G43570-cb004
Outline: as §1

LOC_OS06G16330-cb003 = system: LOC_OS06G16330-cb003
Outline: as §1

LOC_OS06G22820-cb001 = system: T3, LOC_OS06G22820-cb001
T3 sequence (whole entry): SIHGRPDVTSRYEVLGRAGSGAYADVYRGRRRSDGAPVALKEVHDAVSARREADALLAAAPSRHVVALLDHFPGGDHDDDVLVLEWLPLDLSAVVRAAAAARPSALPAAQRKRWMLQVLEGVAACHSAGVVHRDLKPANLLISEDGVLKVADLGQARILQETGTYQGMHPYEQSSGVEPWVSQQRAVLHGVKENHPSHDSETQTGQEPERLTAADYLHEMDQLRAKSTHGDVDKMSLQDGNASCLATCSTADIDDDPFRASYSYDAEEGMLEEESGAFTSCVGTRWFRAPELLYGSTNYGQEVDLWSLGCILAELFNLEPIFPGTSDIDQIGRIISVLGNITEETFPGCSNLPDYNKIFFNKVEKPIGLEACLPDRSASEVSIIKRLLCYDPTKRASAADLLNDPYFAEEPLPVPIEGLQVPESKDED
Outline: as §1

LOC_OS07G06570-cb004 = system: LOC_OS07G06570-cb004
Outline: as §1

LOC_OS07G07230-cb001 = system: LOC_OS07G07230-cb001
Outline: as §1

Sequence of LOC_OS06G16330-cb003 (as listed by the source): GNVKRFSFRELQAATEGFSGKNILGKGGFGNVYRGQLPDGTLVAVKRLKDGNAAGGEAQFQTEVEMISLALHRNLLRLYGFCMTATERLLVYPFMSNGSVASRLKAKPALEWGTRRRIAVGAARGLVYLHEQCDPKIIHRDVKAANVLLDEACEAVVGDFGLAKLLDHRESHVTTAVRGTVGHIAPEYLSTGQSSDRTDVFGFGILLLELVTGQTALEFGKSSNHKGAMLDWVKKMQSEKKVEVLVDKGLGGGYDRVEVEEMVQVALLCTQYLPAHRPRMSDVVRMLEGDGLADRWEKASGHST

SMILES	thermal shift delta Tm (LOC_OS02G45750-cb003)	thermal shift delta Tm (LOC_OS02G54510-cb004)	thermal shift delta Tm (LOC_OS03G04050-cb001)	thermal shift delta Tm (LOC_OS03G12390-cb001)	thermal shift delta Tm (LOC_OS03G27990-cb004)	thermal shift delta Tm (LOC_OS03G50450-cb001)	thermal shift delta Tm (LOC_OS03G50810-cb003)	thermal shift delta Tm (LOC_OS04G35114-cb001)	thermal shift delta Tm (LOC_OS04G38480-cb003)	thermal shift delta Tm (LOC_OS04G41100-cb001)	thermal shift delta Tm (LOC_OS04G57630-cb004)	thermal shift delta Tm (LOC_OS05G07850-cb002)	thermal shift delta Tm (LOC_OS05G16824-cb004)	thermal shift delta Tm (LOC_OS05G28520-cb001)	thermal shift delta Tm (LOC_OS05G30820-cb001)	thermal shift delta Tm (LOC_OS05G43570-cb004)	thermal shift delta Tm (LOC_OS06G16330-cb003)	thermal shift delta Tm (LOC_OS06G22820-cb001)	thermal shift delta Tm (LOC_OS07G06570-cb004)	thermal shift delta Tm (LOC_OS07G07230-cb001)
Cc1ccc(NC(=O)c2cccc(N(C)C)c2)cc1NC(=O)c1ccc(O)cc1	0.7 °C	0.45 °C	0.56 °C	0.34 °C	0.26 °C	0.28 °C	0.7 °C	0.46 °C	0.87 °C	0.23 °C	0.32 °C	0.13 °C	0.14 °C	0.63 °C	0.58 °C	0.61 °C	0.4 °C	0.59 °C	0.77 °C	0.22 °C
O=C(NOCC(O)CO)c1cc(Br)c(F)c(F)c1Nc1ccc(I)cc1F (stereo not given)	-0.49 °C	-0.06 °C	0.63 °C	0.93 °C	0.15 °C	0.19 °C	0.19 °C	0.09 °C	1.04 °C	3.8 °C	0.44 °C	0.69 °C	0.91 °C	0.42 °C	0.68 °C	0.96 °C	0.65 °C	1.13 °C	1.14 °C	-0.63 °C
OC1CCC(Oc2cccc3cnc(Nc4ccc5nc[nH]c5c4)nc23)CC1 (stereo not given)	17.1 °C	2.66 °C	0.39 °C	8.52 °C	5.39 °C	7.93 °C	7.28 °C	7.42 °C	4.8 °C	5.03 °C	4.38 °C	13.5 °C	18.9 °C	0.67 °C	2.88 °C	1.07 °C	12.4 °C	0.29 °C	1.85 °C	0.34 °C
CCc1nc(-c2cccc(C)c2)c(-c2ccnc(NC(=O)c3ccccc3)c2)s1	0.74 °C	-0.41 °C	0.27 °C	0.6 °C	0.28 °C	0.06 °C	0.03 °C	1.27 °C	0.74 °C	0.61 °C	0.17 °C	4.1 °C	-0.96 °C	0.55 °C	0.63 °C	-0.08 °C	0.66 °C	0.77 °C	1.16 °C	-0.21 °C
CC[C@@H](N)CNc1ccnc(-c2cc(-c3cnn(C)c3)ccc2O)n1	2.91 °C	-0.17 °C	0.27 °C	0.67 °C	0.75 °C	0.74 °C	1.49 °C	6.46 °C	1.41 °C	2.6 °C	1.21 °C	8.12 °C	8.38 °C	-0.2 °C	0.07 °C	0.12 °C	4.5 °C	0.55 °C	0.8 °C	0.48 °C
CS(=O)(=O)c1cccc(CNc2nc(Nc3ccc4c(c3)CCC(=O)N4)ncc2C(F)(F)F)c1	10.4 °C	1.28 °C	0.17 °C	5.43 °C	1.28 °C	3.56 °C	4.21 °C	3.71 °C	2.37 °C	2.51 °C	1.7 °C	8.91 °C	11.1 °C	1.18 °C	2.8 °C	0.96 °C	6.92 °C	0.35 °C	0.43 °C	-0.39 °C
